The record followed here is PubChem BioAssay (EPA / NIEHS).

Calls of active or inactive are those of the source. How the source made its calls, unless noted: active means hit-call score of the fitted dose curve at least 0.9, where 1 is the maximum; inactive means score below 0.9.

Read-out in assay [1]: Protein phosphatase 2A (PPP2R4), PTPA (gene 5524)
In words: LTEA_HepaRG_PPP2R4: Life Technologies and Expression Analysis (LTEA) Assay for Protein phosphatase 2A (PPP2R4) using HepaRG (AID 2283522). Conditions: mRNA level, 48 h; actives raise or lower the signal. In a few lines:
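Cells were plated, cultured 48 h, switched to serum-free induction medium, then dosed for 48 h (8 points, max 100 uM, 0.5% DMSO). RNA was isolated and PPP2R4 expression measured by TaqMan qRT-PCR.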

Read-out in assay [2]: Phosphatase and tensin (PTEN), PTEN (gene 5728)
In words: LTEA_HepaRG_PTEN: Life Technologies and Expression Analysis (LTEA) Assay for Phosphatase and tensin (PTEN) using HepaRG (AID 2283523). To be noted: mRNA level, 48 h; actives raise or lower the signal. The gist of the method: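 HepaRG, 48 h exposure, 8-pt half-log series from 100 uM top, 0.5% DMSO vehicle, duplicates. Readout: Fluidigm qRT-PCR of PTEN transcript; housekeeping normalization (ACTB, GAPDH, POLR2A). Gain or loss fitted relative to DMSO baseline.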

Read-out in assay [3]: solute carrier (SLC22A1), SLC22A1 (gene 6580)
In words: LTEA_HepaRG_SLC22A1: Life Technologies and Expression Analysis (LTEA) Assay for solute carrier (SLC22A1) using HepaRG (AID 2283524). To be noted: mRNA level, 48 h; actives raise or lower the signal. In a few lines:
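qRT-PCR readout (TaqMan, Fluidigm arrays) of SLC22A1 transcript, normalized to three housekeeping genes; bidirectional curve fit relative to 0.5% DMSO vehicle. Differentiated human HepaRG cells, 48 h chemical exposure, top concentration 100 uM, half-log steps, eight points.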

Read-out in assay [4]: Pyruvate Dehydrogenase Kinase 4 (PDK4), PDK4 (gene 5166)
In words: LTEA_HepaRG_PDK4: Life Technologies and Expression Analysis (LTEA) Assay for Pyruvate Dehydrogenase Kinase 4 (PDK4) using HepaRG (AID 2283525). To be noted: mRNA level, 48 h; actives raise or lower the signal. The gist of the method:
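HepaRG (human liver line), 48 h chemical exposure, 8-pt half-log CRC top 100 uM, 0.5% DMSO vehicle, duplicates. Readout: TaqMan qRT-PCR of PDK4 mRNA, housekeeping-normalized; gain/loss fit relative to DMSO baseline.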

Read-out in assay [5]: NAD(P)H dehydrogenase [quinone] 1 (NQO1), NQO1 (gene 1728)
In words: LTEA_HepaRG_NQO1: Life Technologies and Expression Analysis (LTEA) Assay for NAD(P)H dehydrogenase [quinone] 1 (NQO1) using HepaRG (AID 2283526). To be noted: mRNA level, 48 h; actives raise or lower the signal. In a few lines: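 Transcript induction or suppression is quantified by qRT-PCR in human HepaRG liver cells dosed for 48 hours. Eight half-log concentrations topping at 100 uM are used, with 0.5% DMSO as vehicle and baseline.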

Read-out in assay [6]: Nuclear factor erythroid 2-related factor 2 (Homo sapiens) (UniProt Q16236)
Briefly: LTEA_HepaRG_NFE2L2: Life Technologies and Expression Analysis (LTEA) Assay for Nuclear factor erythroid 2-related factor 2 (NFE2L2) Transcription Factor using HepaRG (AID 2283527).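 Further: TaqMan qRT-PCR transcript level normalised to ACTB GAPDH and POLR2A housekeeping genes.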 Conditions: mRNA level, 48 h; actives raise or lower the signal. The gist of the method:
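HepaRG, 48 h dosing, 8-pt half-log series from 100 uM in 0.5% DMSO, duplicates. Read-out: NFE2L2 mRNA by qRT-PCR (ACTB/GAPDH/POLR2A normalization). Bidirectional curve fit vs DMSO baseline.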

Read-out in assay [7]: succinate dehydrogenase complex iron sulfur subunit B (SDHB), SDHB (gene 6390)
In words: LTEA_HepaRG_SDHB: Life Technologies and Expression Analysis (LTEA) Assay for succinate dehydrogenase complex iron sulfur subunit B (SDHB) using HepaRG (AID 2283528). Conditions: mRNA level, 48 h; actives raise or lower the signal. In a few lines: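 A human HepaRG culture in serum-free induction medium received test chemicals for 48 h over an eight-point range capped at 100 uM. SDHB expression change was quantified by qRT-PCR.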

Read-out in assay [8]: Signal transducer and activator of transcription 3 (Homo sapiens) (UniProt P40763)
Briefly: LTEA_HepaRG_STAT3: Life Technologies and Expression Analysis (LTEA) Assay for Signal transducer and activator of transcription (STAT3) using HepaRG (AID 2283529). To be noted: mRNA level, 48 h; actives raise or lower the signal. The gist of the method: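 HepaRG, 48 h exposure, 8-pt half-log series (top 100 uM), 0.5% DMSO vehicle, duplicates. Readout: STAT3 transcript by Fluidigm qRT-PCR, housekeeping-normalized; bidirectional fit vs DMSO baseline.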

Read-out in assay [9]: solute carrier (SLCO1B1), SLCO1B1 (gene 10599)
Briefly: LTEA_HepaRG_SLCO1B1: Life Technologies and Expression Analysis (LTEA) Assay for solute carrier (SLCO1B1) using HepaRG (AID 2283530). To be noted: mRNA level, 48 h; actives raise or lower the signal. In a few lines: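 Differentiated human HepaRG cells, plated 48 h, switched to serum-free induction medium and exposed in duplicate for 48 h to 8 half-log concentrations (top 100 uM) in 0.5% DMSO. SLCO1B1 mRNA by TaqMan qRT-PCR, normalized to ACTB/GAPDH/POLR2A.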

Read-out in assay [10]: sulfotransferase 2A1 (SULT2A1), SULT2A1 (gene 6822)
Briefly: LTEA_HepaRG_SULT2A1: Life Technologies and Expression Analysis (LTEA) Assay for sulfotransferase 2A1 (SULT2A1) using HepaRG (AID 2283531). To be noted: mRNA level, 48 h; actives raise or lower the signal. In a few lines:
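Differentiated human HepaRG cells in serum-free induction medium were exposed for 48 h to eight half-log concentrations (top 100 uM, 0.5% DMSO). SULT2A1 mRNA was measured by qRT-PCR, normalized to ACTB, GAPDH and POLR2A, and fitted bidirectionally against DMSO.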

Read-out in assay [11]: Transforming Growth Factor (TGFA), TGFA (gene 7039)
Briefly: LTEA_HepaRG_TGFA: Life Technologies and Expression Analysis (LTEA) Assay for Transforming Growth Factor (TGFA) using HepaRG (AID 2283532). To be noted: mRNA level, 48 h; actives raise or lower the signal. In a few lines:
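qRT-PCR read-out of TGFA transcript, normalized to three housekeeping genes, fitted bidirectionally against 0.5% DMSO baseline. Human HepaRG cultures received chemicals for 48 h at eight half-log concentrations, top 100 uM.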

Read-out in assay [12]: Transforming Growth Factor (TGFB1), TGFB1 (gene 7040)
Briefly: LTEA_HepaRG_TGFB1: Life Technologies and Expression Analysis (LTEA) Assay for Transforming Growth Factor (TGFB1) Transporter using HepaRG (AID 2283533). To be noted: mRNA level, 48 h; actives raise or lower the signal. In a few lines: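 Differentiated human HepaRG cells in serum-free induction medium were exposed in duplicate for 48 h to eight concentrations (top 100 uM, half-log steps, 0.5% DMSO). TGFB1 mRNA was quantified by qRT-PCR, normalized to ACTB, GAPDH, POLR2A, and fitted bidirectionally against DMSO.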

Read-out in the next assay: TIMP1, TIMP1 (gene 7076)
In words: LTEA_HepaRG_TIMP1: Life Technologies and Expression Analysis (LTEA) Assay for TIMP1 using HepaRG (AID 2283534). To be noted: mRNA level, 48 h; actives raise or lower the signal. The gist of the method: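 Differentiated human HepaRG cells in serum-free induction medium were exposed 48 h to chemicals (8 half-log concentrations, top 100 uM, 0.5% DMSO). TIMP1 mRNA was quantified by TaqMan qRT-PCR, normalized to ACTB/GAPDH/POLR2A; bidirectional fit versus DMSO.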

Read-out in assay [13]: Tumor necrosis factor receptor 1 (TNFRSF1A), TNFRSF1A (gene 7132)
Briefly: LTEA_HepaRG_TNFRSF1A: Life Technologies and Expression Analysis (LTEA) Assay for Tumor necrosis factor receptor 1 (TNFRSF1A) using HepaRG (AID 2283535). To be noted: mRNA level, 48 h; actives raise or lower the signal. In a few lines:
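Differentiated human HepaRG cells were exposed in duplicate for 48 h in serum-free induction medium to eight concentrations (top 100 uM, half-log steps, 0.5% DMSO). TNFRSF1A mRNA was quantified by qRT-PCR, normalized to ACTB, GAPDH and POLR2A, then fitted bidirectionally against DMSO.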

Read-out in assay [14]: Thyroid Hormone Responsive (THRSP), THRSP (gene 7069)
In words: LTEA_HepaRG_THRSP: Life Technologies and Expression Analysis (LTEA) Assay for Thyroid Hormone Responsive (THRSP) using HepaRG (AID 2283536). To be noted: mRNA level, 48 h; actives raise or lower the signal. In a few lines:
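qRT-PCR read-out (Fluidigm TaqMan), housekeeping-normalized (ACTB/GAPDH/POLR2A). HepaRG, 48 h chemical exposure, 8-pt half-log series from 100 uM in 0.5% DMSO, duplicates. Bidirectional curve fit vs 0.5% DMSO baseline.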

Read-out in assay [15]: UDP glucuronosyltransferase (UGT1A1), UGT1A1 (gene 54658)
In words: LTEA_HepaRG_UGT1A1: Life Technologies and Expression Analysis (LTEA) Assay for UDP glucuronosyltransferase (UGT1A1) using HepaRG (AID 2283538). To be noted: mRNA level, 48 h; actives raise or lower the signal. In a few lines:
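Cells are plated, cultured 48 h, switched to serum-free induction medium, then dosed 48 h at eight concentrations (max 100 uM, 0.5% DMSO). RNA is isolated and UGT1A1 expression measured by qRT-PCR; changes versus DMSO are fitted in both directions.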

Read-out in assay [16]: UDP glucuronosyltransferase (UGT1A6), UGT1A6 (gene 54578)
In words: LTEA_HepaRG_UGT1A6: Life Technologies and Expression Analysis (LTEA) Assay for UDP glucuronosyltransferase (UGT1A6) using HepaRG (AID 2283539). Conditions: mRNA level, 48 h; actives raise or lower the signal. The gist of the method:
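Human HepaRG cells were dosed for 48 h in serum-free induction medium with 0.5% DMSO vehicle, eight-point half-log series from 100 uM, in duplicate. UGT1A6 mRNA was measured by qRT-PCR, normalized to ACTB, GAPDH, POLR2A, and fitted bidirectionally against DMSO.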

Read-out in assay [17]: X-box binding protein 1 (XBP1), XBP1 (gene 7494)
In words: LTEA_HepaRG_XBP1: Life Technologies and Expression Analysis (LTEA) Assay for X-box binding protein 1 (XBP1) using HepaRG (AID 2283540). To be noted: mRNA level, 48 h; actives raise or lower the signal. In a few lines:
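Differentiated human HepaRG cells in serum-free induction medium were exposed in duplicate for 48 h to eight half-log concentrations up to 100 uM in 0.5% DMSO. XBP1 mRNA was quantified by qRT-PCR, normalised to ACTB, GAPDH and POLR2A, with bidirectional fitting against DMSO.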

Assay [18] is described as follows: LTEA_HepaRG_LDH_cytotoxicity: Cytotoxicity Assessment in the Life Technologies and Expression Analysis (LTEA) Assay (AID 2283563; active means hit-call score of the fitted dose curve at least 0.9, where 1 is the maximum;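 on AC50: LDH activity released into spent culture medium as a marker of cell death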). The gist of the method:
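Differentiated human HepaRG cells, plated 48 h beforehand, were switched to serum-free induction medium and exposed for 48 h to eight half-log concentrations (top 100 uM) in 0.5% DMSO. LDH was measured in spent medium; activity was fitted relative to DMSO vehicle.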

Chain of Nuclear factor erythroid 2-related factor 2 (Homo sapiens) (Q16236 whole entry, looked up): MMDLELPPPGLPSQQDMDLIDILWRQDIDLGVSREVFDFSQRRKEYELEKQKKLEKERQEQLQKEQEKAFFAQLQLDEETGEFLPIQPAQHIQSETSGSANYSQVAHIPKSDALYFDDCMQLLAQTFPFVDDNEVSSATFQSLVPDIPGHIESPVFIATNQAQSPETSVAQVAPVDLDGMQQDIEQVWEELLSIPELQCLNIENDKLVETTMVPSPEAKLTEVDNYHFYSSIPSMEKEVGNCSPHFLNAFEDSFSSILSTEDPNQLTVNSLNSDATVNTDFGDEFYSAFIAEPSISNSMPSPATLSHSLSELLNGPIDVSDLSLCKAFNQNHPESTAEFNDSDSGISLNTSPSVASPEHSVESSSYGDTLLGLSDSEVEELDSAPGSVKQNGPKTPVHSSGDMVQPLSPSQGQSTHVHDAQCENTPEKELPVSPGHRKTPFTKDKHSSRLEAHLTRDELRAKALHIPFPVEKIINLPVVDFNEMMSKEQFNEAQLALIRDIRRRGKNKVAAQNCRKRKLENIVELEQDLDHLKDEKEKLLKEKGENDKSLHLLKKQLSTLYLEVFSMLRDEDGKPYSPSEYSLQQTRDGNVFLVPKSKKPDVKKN
Chain of Signal transducer and activator of transcription 3 (Homo sapiens) (P40763 whole entry, looked up): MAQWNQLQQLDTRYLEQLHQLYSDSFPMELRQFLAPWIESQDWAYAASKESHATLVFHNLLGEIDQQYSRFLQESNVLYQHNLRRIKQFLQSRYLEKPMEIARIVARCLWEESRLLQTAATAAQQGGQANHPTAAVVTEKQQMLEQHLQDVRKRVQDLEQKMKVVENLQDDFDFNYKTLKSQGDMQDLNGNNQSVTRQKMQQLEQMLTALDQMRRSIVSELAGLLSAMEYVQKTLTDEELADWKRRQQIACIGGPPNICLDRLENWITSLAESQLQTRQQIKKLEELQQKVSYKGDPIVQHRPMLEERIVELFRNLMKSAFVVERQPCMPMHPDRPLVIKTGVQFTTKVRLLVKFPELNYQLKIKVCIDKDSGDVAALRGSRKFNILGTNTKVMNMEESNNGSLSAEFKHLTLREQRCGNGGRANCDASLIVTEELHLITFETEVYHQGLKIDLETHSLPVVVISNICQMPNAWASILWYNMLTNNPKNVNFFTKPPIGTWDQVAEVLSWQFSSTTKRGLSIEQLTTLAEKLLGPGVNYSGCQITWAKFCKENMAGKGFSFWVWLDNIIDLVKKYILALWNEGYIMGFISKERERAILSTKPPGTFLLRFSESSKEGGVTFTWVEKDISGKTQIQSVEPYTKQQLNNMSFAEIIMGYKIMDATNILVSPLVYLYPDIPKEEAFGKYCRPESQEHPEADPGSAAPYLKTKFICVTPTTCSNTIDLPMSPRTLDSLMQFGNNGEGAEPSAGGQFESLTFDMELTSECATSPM

A word on the AC50: it is the midpoint of the concentration-response curve, whichever way the signal moves. Regarding `CC(COc1ccc(Oc2ccccc2)cc1)Oc1ccccn1` (stereo not drawn), the compound was called inactive in assay [1], in assay [2], in assay [5], in [6], in [7] and in assay [8]. The outcome in assay [9] is “inactive”; in [10], “inactive”; in assay [11], “inactive”; in [12] it was “inactive”; with TIMP1, TIMP1 (gene 7076), “inactive”; in assay [13], “inactive”. Also, the call in assay [16], in assay [17] and in assay [18] was inactive. Besides, the AC50 was 12.1 µM (active) in assay [3], 25.4 µM (active) in [4], 16.3 µM (active) in assay [14] and 8.3 µM (active) in assay [15].
As for `Cc1cc(C2CC2)nc(Nc2ccccc2)n1`, the result in assay [1], in assay [2], in assay [4], in assay [5], in [6] and in assay [7] was inactive. Moreover, the outcome in assay [8] was “inactive”; in assay [9], “inactive”; in [10] it was “inactive”; in assay [11] it was “inactive”; in assay [12], “inactive”; with TIMP1, TIMP1 (gene 7076), “inactive”. Moreover, the compound was called inactive in assay [13], in assay [16] and in assay [17]. Also, the AC50 in assay [3] is 67.7 µM (active); in assay [14] it was 50 µM (active); in assay [15], 50 µM (active); in [18], 73.7 µM (active).
